Screen size: about 360,000 compounds; about 1,400 (0.39%) were called active. No stated cut-off is given here; in the data, active means inhibition above about 21%; inactive means the rest. What follows is part of a selection rich in actives, with near analogues and random picks from the rest.
What follows are compounds tested against Receptor-interacting serine/threonine-protein kinase 2 (Homo sapiens) (UniProt O43353) (assay: NOD2-RIPK2 binding disruptors in cells, primary screen, fluorescence, CHO cells, BLA complementation (AID 624267;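 further: 0% = vehicle only and 100% = reference blocker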)). Conditions: CHO BLA complementation NOD2-RIPK2, CCF4 ratio; at 4.98 µM; hits give high values.
Sequence of Receptor-interacting serine/threonine-protein kinase 2 (Homo sapiens) (O43353 whole entry, looked up): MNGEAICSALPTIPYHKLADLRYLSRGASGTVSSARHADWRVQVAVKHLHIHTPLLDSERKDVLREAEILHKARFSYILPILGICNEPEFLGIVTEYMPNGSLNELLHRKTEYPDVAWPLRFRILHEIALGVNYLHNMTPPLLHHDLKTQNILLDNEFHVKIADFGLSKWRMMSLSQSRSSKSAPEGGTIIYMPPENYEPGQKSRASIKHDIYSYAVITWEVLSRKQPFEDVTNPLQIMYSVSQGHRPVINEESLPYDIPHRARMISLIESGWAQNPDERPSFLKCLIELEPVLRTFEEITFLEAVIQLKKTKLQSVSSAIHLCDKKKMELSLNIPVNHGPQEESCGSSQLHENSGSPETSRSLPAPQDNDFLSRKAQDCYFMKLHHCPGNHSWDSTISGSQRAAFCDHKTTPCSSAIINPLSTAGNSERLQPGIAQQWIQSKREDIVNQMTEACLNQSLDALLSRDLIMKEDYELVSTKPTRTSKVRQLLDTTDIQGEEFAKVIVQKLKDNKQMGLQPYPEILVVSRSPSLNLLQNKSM

inhibition, inactive:
O=C(NCCC1=CCCCC1)c1ccc(Cl)c([N+](=O)[O-])c1 -8.9%
CN(CC(=O)Nc1ccc(F)cc1)CC(=O)N1CCCCC1 3.04%
CC(OC(=O)CNS(=O)(=O)/C=C/c1ccccc1)C(=O)Nc1ccc(S(=O)(=O)N2CCCC2)cc1 (configuration not stated) -14.5%
O=C(NC(=S)NC1CCSC1=O)c1ccccc1F (configuration not stated) -9.93%
COc1cccc(C(=O)OCc2cc(=O)oc3c(C)c(C)ccc23)c1OC -0.79%
C=CCn1cc(-c2cccc(C(F)(F)F)c2)cc(C#N)c1=O 0.01%
Cc1ccc(S(=O)(=O)NC(=O)N2CCCN(Cc3ccc(F)cc3)CC2)cc1 8.13%
Cc1nnc(NC2=NCCCCC2)o1 -2.4%
O=C(Cn1nc(C(=O)O)c2ccccc2c1=O)Nc1ccc(F)cc1 -5.34%
COc1cc2nnn(-c3ccncc3)c2cc1OC -0.06%
O=C(CCNc1n[nH]c(=O)[nH]c1=O)N/N=C\c1ccc(Br)cc1 -5.19%
C=CCn1c(-c2ccccc2OCC)n[nH]c1=S 0.62%
COC(=O)N1CN(C(=O)OC)CN(C(=O)OC)C1 -12.2%
COc1cc(C=NC2CCCCC2)ccc1O 0.2%
Cc1ccccc1OCCOc1ccc([N+](=O)[O-])cc1/C=N/n1cnnc1 7.18%
COCCCN(C(=S)Nc1c(C)cc(C)cc1C)C(C)c1ccncc1 (configuration not stated) -3.93%
CCOc1ccccc1C1CC(c2ccccc2)Nc2nc(N)nn21 (configuration not stated) -8.78%
Cc1cccc(C)c1NC(=O)CCS(=O)(=O)c1cccc2nsnc12 7.27%
O=C(COC(=O)c1ccccc1NC(=O)c1ccco1)Nc1ccc2c(c1)OC(F)(F)O2 -2.03%
COc1ccc(-c2nc3n(c2Br)CCC3)cc1 -7.99%
COCCCn1c(SCc2cccc(OC)c2)nc2cc(OC)c(OC)cc2c1=N 12.2%
O=C(CCCN1C(=O)CSc2ncccc21)N1CCN(c2cccc(C(F)(F)F)c2)CC1 3.16%
COc1ccc(-c2cnc(SCCNC(=O)c3ccc4c(c3)OCO4)[nH]2)cc1 -2.11%
COc1ccc(C(C)=O)cc1CN1C(=O)NC2(CCCCC2C)C1=O (configuration not stated) -6.26%
COc1ccc(-c2nc3cnccn3c2NC(C)(C)CC(C)(C)C)cc1O 7.55%
CC(C)N1C(=O)c2ccccc2NC(=O)C1C(=O)NCc1cccs1 (configuration not stated) -11.7%
Cn1nnnc1SCC(=O)NNC(=O)c1ccc(Br)cc1 -2.01%
COCCN(C(=O)CSCc1ccc(C)cc1)c1c(N)n(CC(C)C)c(=O)[nH]c1=O -4.76%
O=C(O)CCC(=O)Nc1ccc(N2CCOCC2)cc1 -4.21%
Cc1cccc(OC(C)C(=O)N2CCc3ccccc3C2)c1 (configuration not stated) -10.7%
O=C1/C(=C/c2cccs2)CCC1C1CCCC1 (configuration not stated) -6.88%
O=C(NN1C(=O)C2C3C=CC(O3)C2C1=O)c1ccccc1 (configuration not stated) -0.12%
Cn1c(SCC(=O)C(C)(C)C)nnc1-c1ccccn1 2.6%
CCOc1ccc(S(=O)(=O)N2CCN(C(=O)c3oc4ccccc4c3C)CC2)cc1 -8.52%
CN1CCN(S(=O)(=O)c2cccc(C(=O)N3CCc4ccccc43)c2)CC1 2.86%
CCC(CC)COC(=O)C1=C(C)NC(=O)NC1c1ccc([N+](=O)[O-])cc1 (configuration not stated) 7.52%

inhibition, active:
O=C1NC(=O)C2C1C(c1ccc([N+](=O)[O-])cc1)=NN2Cc1ccccc1 (configuration not stated) 43.2%
COc1ccc(NC(=O)C(c2ccncc2)n2c(=O)c(-c3cc4ccccc4[nH]3)nc3ccccc32)cc1 (configuration not stated) 37.2%
O=C1C=C(c2ccc(Cl)cc2)C(=O)N1Nc1ccccc1 34.1%
O=C1CC(C(F)(F)C(F)(F)C(F)(F)C(F)(F)F)=Nc2ccccc2N1 24.9%
O=[N+]([O-])/C=C/c1ccc2c(ccn2Cc2ccccc2)c1 87.9%
Cc1ccc(NC(=O)Cn2sc3ccccc3c2=O)cc1 22.1%
CC(C)(C)OC(=O)N1CCC(NC(=O)c2[nH]cnc2C(=O)N[C@@H](Cc2ccccc2)C(=O)OCc2ccccc2)CC1 30.1%
COc1ccc(-c2cc(C(F)(F)F)nc(S(C)(=O)=O)n2)cc1OC 36.7%
COc1ccc(C(C[N+](=O)[O-])n2nc(C)cc2C)cc1 (configuration not stated) 26.6%
COc1cccc2sc(N(CCCN(C)C)C(=O)CCS(=O)(=O)c3ccccc3)nc12 31.7%
Nc1cccc2c1C(=O)N(Cc1nnc(-c3ccccc3Br)o1)C2=O 27.5%
